Assay outcomes: PubChem, National Center for Advancing Translational Sciences (NCATS)
Shown are actives, neighbours in structure and some others; about 3.3% of the full set was active somewhere.
AmpC inh detg – inhibitors of E. coli AmpC beta-lactamase with detergent. P00811. 370,000 tested, 0.041% active. Potency, µM (highest dose often 114 µM), actives largely listed as inhibitors. AmpC hydrolysis of nitrocefin, absorbance 480 nm, 0.01% Triton; note: nearly all actives have a fitted effect of over 25% in size
Target sequence (P00811 whole entry, looked up): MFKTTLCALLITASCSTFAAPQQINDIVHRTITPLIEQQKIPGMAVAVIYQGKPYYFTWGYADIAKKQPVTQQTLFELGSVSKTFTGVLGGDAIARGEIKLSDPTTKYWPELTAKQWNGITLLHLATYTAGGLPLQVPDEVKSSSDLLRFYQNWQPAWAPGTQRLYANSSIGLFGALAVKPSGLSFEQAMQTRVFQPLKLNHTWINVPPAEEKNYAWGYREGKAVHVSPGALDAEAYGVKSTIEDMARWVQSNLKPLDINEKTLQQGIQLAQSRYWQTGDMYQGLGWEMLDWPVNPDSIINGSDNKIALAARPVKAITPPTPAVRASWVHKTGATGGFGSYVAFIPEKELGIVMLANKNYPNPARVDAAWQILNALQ
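AmpC (5.3 nM in the dispensed reagent) in 20 mM phosphate pH 7.0 with 0.01% (detergent screen) or 0.0001% Triton X-100 was preincubated with compounds for 15 min at room temperature. Nitrocefin was then added from an 800 uM solution, and hydrolysis was followed at 480 nm.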
Sm TGR inh – blocks Schistosoma mansoni thioredoxin glutathione reductase | purified TGR, DTNB reduction, TNB absorbance 405 nm | Potency, µM (highest dose often 114 µM), hits mostly inhibitors | 360,000 tested, 3% active; note: nearly all actives have a fitted effect of over 60% in size
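Kinetic colorimetric format: TGR-catalysed, NADPH-driven DTNB reduction monitored via TNB absorbance. Enzyme dispensed at 20 nM; compound exposure 15 min at room temperature before reaction start.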
AmpC no deterg – AmpC beta-lactamase inhibition without detergent; P00811; AmpC nitrocefin hydrolysis, absorbance 480 nm, 0.0001% Triton; Potency, µM (top dose mostly 57.1 µM), most hits filed as inhibitors; 330,000 tested, 0.52% active; AID 485341; note: nearly all actives have a fitted effect of over 20% in size
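20 mM phosphate pH 7.0 + 0.01% (detergent screen) or 0.0001% Triton X-100; 5.3 nM AmpC reagent; cpd preinc 15 min RT; nitrocefin (800 uM stock) to start; A480 q20 s × 4 min; Activity was normalised to no-enzyme and no-compound control wells.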
Numbers stand for hits. Calls come from the whole dose curve; as a rule, active = well fitted curve in the direction sought with a large enough effect; inconclusive = small, poorly fitted or top-dose-only effect, or another doubt; inactive = no such curve, though single readings can be large; an effect the other way counts as inactive or inconclusive.

How did COC(=O)CN1C(=O)N/C(=C/c2ccc(C)o2)C1=O do in these assays?
AmpC inh detg: inactive; Sm TGR inh: 28µM; AmpC no deterg: inactive

How did O=C(CN1CCCCCC1)Nc1ccccc1Cl do in these assays?
AmpC inh detg: inactive; Sm TGR inh: inactive; AmpC no deterg: inactive

What do the screens show for `Cc1ccc2c3c(cccc13)-c1ccccc1C2=O`?
AmpC inh detg: inconclusive; Sm TGR inh: inactive; AmpC no deterg: inactive

Results for COC(=O)[C@@H](Cc1c[nH]c2ccccc12)NC(=O)CCC(=O)c1ccc(F)cc1 ?
AmpC inh detg: inactive; Sm TGR inh: inactive; AmpC no deterg: inactive

Results for CCN(CC)S(=O)(=O)c1ccc(/C=C/C(=O)OCC(=O)NCc2ccco2)cc1 ?
AmpC no deterg: inactive

How did CSCCCNC(=O)c1ccc(OC2CCN(CCc3ccccc3)CC2)cc1 do in these assays?
AmpC inh detg: inactive; Sm TGR inh: inactive; AmpC no deterg: inactive

How did COc1cccc(Cn2cnc3c2c(=O)n(C)c(=O)n3C)c1 do in these assays?
AmpC inh detg: inactive; Sm TGR inh: inactive

Results for Cc1oc(-c2ccc(Cl)cc2)cc1C(=O)O ?
AmpC inh detg: inactive; Sm TGR inh: inactive; AmpC no deterg: inactive

Results for COc1ccc(N(CC(=O)N/N=C/c2ccco2)S(=O)(=O)c2ccccc2)cc1 ?
AmpC inh detg: inactive; Sm TGR inh: 28µM; AmpC no deterg: inactive

What do the screens show for `Cc1ccc(NC(=O)NNS(=O)(=O)c2ccc(Br)cc2)cc1`?
AmpC inh detg: inactive; Sm TGR inh: inactive; AmpC no deterg: inactive

How did Cc1cc(-c2ccco2)n(CC(=O)NCc2ccco2)n1 do in these assays?
AmpC inh detg: inactive; Sm TGR inh: 39.8µM; AmpC no deterg: inactive

What do the screens show for `CCOc1ccc(/C=C(\C#N)C(=O)Nc2sc3c(c2C(=O)OC)C(C(=O)OC)CC3)cc1OC` (configuration not stated)?
AmpC inh detg: inactive; Sm TGR inh: inactive

Results for c1ccc(-n2ncc3c(NCCN4CCOCC4)ncnc32)cc1 ?
AmpC inh detg: inconclusive; Sm TGR inh: inactive; AmpC no deterg: inactive

Results for Cc1csc(SCC(=O)NC(C)c2ccccc2)n1 (configuration not stated) ?
AmpC inh detg: inactive; Sm TGR inh: inactive; AmpC no deterg: inactive

How did O=C(Nc1ccccc1F)c1nc(S(=O)(=O)Cc2ccccc2F)ncc1Cl do in these assays?
AmpC inh detg: inactive; Sm TGR inh: 2.8µM

Results for CCOC(=O)c1cc(-c2ccccc2)nn1CCC#N ?
AmpC inh detg: inactive; Sm TGR inh: inactive; AmpC no deterg: inactive

Results for Cc1ccc2nc(Cl)c3nnnn3c2c1 ?
AmpC inh detg: inactive; Sm TGR inh: 1.4µM; AmpC no deterg: inactive

How did CCOc1cc(/C=C2\C(=O)ON=C2c2ccccc2)cc(Br)c1O do in these assays?
AmpC inh detg: inactive; Sm TGR inh: 1.4µM; AmpC no deterg: inactive

How did COC(=O)c1cc(NS(=O)(=O)c2ccc(Cl)c(N3C(=O)c4ccc(C(=O)O)cc4C3=O)c2)cc(C(=O)OC)c1 do in these assays?
AmpC inh detg: inactive; Sm TGR inh: inactive; AmpC no deterg: inactive

Results for COc1ccc(OCCCC(=O)OCC(=O)c2ccc3c(c2)NC(=O)CO3)cc1 ?
AmpC inh detg: inactive; Sm TGR inh: 45µM; AmpC no deterg: inactive

What do the screens show for `COc1ccc(S(=O)(=O)Cc2ccc(C(=O)N3CCC(C(N)=O)CC3)o2)cc1`?
AmpC inh detg: inconclusive; Sm TGR inh: inactive; AmpC no deterg: inactive

What do the screens show for `Cc1ccc(C(=O)OCC(=O)Nc2ncc(Cl)cc2Cl)cc1NC(=O)c1ccco1`?
AmpC inh detg: inactive; Sm TGR inh: 45µM; AmpC no deterg: inactive

What do the screens show for `COc1ccc(S(=O)(=O)CC(=O)c2cc3cccc(C)c3oc2=O)cc1`?
AmpC inh detg: inactive; Sm TGR inh: inconclusive; AmpC no deterg: inactive

How did O=C(COC(=O)/C=C/c1ccco1)NCc1ccccc1 do in these assays?
AmpC inh detg: inactive; Sm TGR inh: inactive; AmpC no deterg: inactive

What do the screens show for `CSc1ncc(Cl)c(C(=O)NCc2ccc(C)cc2)n1`?
AmpC inh detg: inactive; Sm TGR inh: inactive

What do the screens show for `Cc1ccc(/C=C/C(=O)O)cc1S(=O)(=O)NCCO`?
AmpC inh detg: inactive; Sm TGR inh: 45µM; AmpC no deterg: inactive

How did COc1ccc(-c2noc(CN(C(=O)c3cccs3)C(C)C)n2)cc1 do in these assays?
AmpC inh detg: inactive; Sm TGR inh: inactive; AmpC no deterg: inactive

Results for O=Cc1ccc(-c2ccccc2OC(F)(F)F)o1 ?
AmpC inh detg: inactive; Sm TGR inh: inactive; AmpC no deterg: inactive

What do the screens show for `Cc1ccc(C(=O)OCC(=O)Nc2ccccc2)cc1NC(=O)c1ccco1`?
AmpC inh detg: inactive; Sm TGR inh: inactive; AmpC no deterg: inactive

What do the screens show for `Cc1cccc(-n2cnc3c(c2=O)c2nc4ccccc4nc2n3Cc2ccco2)c1`?
AmpC inh detg: inconclusive; Sm TGR inh: 2.8µM; AmpC no deterg: inactive

What do the screens show for `CSc1nc(SCCN(C)C)c2c3c(sc2n1)COC(C)(C)C3`?
AmpC inh detg: inactive; Sm TGR inh: inactive; AmpC no deterg: inactive

How did Nc1nccnc1C(=O)OCC(=O)C12CC3CC(CC(C3)C1)C2 do in these assays?
AmpC inh detg: inconclusive; Sm TGR inh: inactive; AmpC no deterg: inactive

What do the screens show for `COc1ccc(OCc2cc(-c3ccc(Cl)cc3)no2)cc1`?
AmpC inh detg: inconclusive; Sm TGR inh: inactive; AmpC no deterg: inactive

How did CCOc1cccc(C2c3c(oc4ccc(F)cc4c3=O)C(=O)N2c2cc(C)ccn2)c1 (configuration not stated) do in these assays?
AmpC inh detg: inactive; Sm TGR inh: inactive

Results for COc1ccccc1/C=C/C(=O)OCCN1C(=O)c2ccccc2C1=O ?
AmpC inh detg: inactive; Sm TGR inh: inactive; AmpC no deterg: inactive

What do the screens show for `C=CCOC(=O)c1[nH]c2c(c1C)C(=O)CC(c1ccco1)C2` (configuration not stated)?
AmpC inh detg: inconclusive; Sm TGR inh: 44.7µM; AmpC no deterg: inactive

Results for O=C1OCC=C1NNC(=O)c1cccnc1 ?
AmpC inh detg: inactive; Sm TGR inh: 39.8µM; AmpC no deterg: inactive

Results for CCN1CCN(C(=O)c2cc3c(=O)n(C)c4ccccc4c3n2C)CC1 ?
AmpC inh detg: inconclusive; Sm TGR inh: inconclusive; AmpC no deterg: 11µM

Results for COC(=O)c1ccccc1NC(=O)/C=C/C(=O)O ?
AmpC inh detg: inconclusive; Sm TGR inh: inactive; AmpC no deterg: inactive

What do the screens show for `O=C(COC(=O)C1CCC1)NC(=O)c1ccccc1`?
AmpC inh detg: inactive; Sm TGR inh: inactive; AmpC no deterg: inactive

Results for COC(=O)c1ccc(NC(=O)c2ccc(NS(=O)(=O)c3cccc4cccnc34)cc2)cc1 ?
AmpC inh detg: inactive; Sm TGR inh: inactive; AmpC no deterg: inactive

How did Cc1nc(-c2ccccn2)nc(N(C)c2ccccc2)c1Cl do in these assays?
AmpC inh detg: inactive; Sm TGR inh: inactive; AmpC no deterg: inactive

How did CC(C)CCNC(=O)C1C2C=CC3(CN(Cc4ccccc4Cl)C(=O)C13)O2 (configuration not stated) do in these assays?
AmpC inh detg: inconclusive; Sm TGR inh: inactive; AmpC no deterg: 8.9µM

Results for CC1=C(C(=O)NCc2ccc(Cl)cc2)C2(CCC(C)CC2)OC1=O (configuration not stated) ?
AmpC inh detg: inactive; Sm TGR inh: inactive; AmpC no deterg: inactive
